The results in this text go back to PubChem BioAssay AID2023 (NMMLSC, 2009).

Several values for one entry are separate records, joined by “and”; a condition that tells them apart may be missing. Equal values may be shown once. In all, about 320,000 compounds went through this assay and about 1,100 (0.34%) were called active. The sample holds actives, similar compounds and a random draw of the others, so the mix is not that of the screen.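 How the source made its calls: active means GFP response vs DMSO above a set limit, about the screen mean plus 3 SD (cut at about 150% in these data); inconclusive means under 70 cell events counted for the yeast strain; inactive means the rest.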 The source holds several records for some structures; these can differ, active in one and inactive in another.

The assay can be described thus: TOR pathway LAP4-GFP level changes – S. cerevisiae, multiplex flow cytometry, MLPCN library, primary screen (AID 2023). The following applies: 3 h, at 10 µM, stronger effect = higher value, median GFP as percent of DMSO wells.
For `Cc1ccc(OCC(=O)NCCCNC(=O)c2ccco2)cc1C`, the GFP response vs DMSO is 90% (inactive).
With `CCc1ccc(N(CC(=O)NCc2cccnc2)S(=O)(=O)c2ccccc2)cc1` the figure was 96.7% (inactive); with `Cc1ccc(-c2nn(C(C)(C)C)c3ncnc(N)c23)cc1`, 190% (active).
In the case of `Cc1cc(C)c(OCC(=O)N(Cc2cccs2)C2CCS(=O)(=O)C2)c(C)c1` (stereo not given) it was 98.7% (inactive).
With `COc1ccc([C@H]2CC(=O)C=C(/C=C/c3ccccc3)C2)cc1`, the GFP response vs DMSO is 115% (inactive).
With `COc1ccc(-n2nc(C(=O)NCC(=O)N3CCCCCC3)c3ccccc3c2=O)cc1Cl` the figure was 112% (inactive).
In the case of `Cc1ccc(NC(=O)Cn2c(=O)n(CCC(=O)NC3CCN(Cc4ccccc4)CC3)c(=O)c3ccccc32)cc1` it was 94.3% (inactive); in that of `Cc1ccc(-n2cnc3ncnc(-c4ccccc4)c32)cc1`, 102% (inactive); in that of `O=C(Nc1cc(-c2ccccc2)nn1-c1ccccc1F)c1ccc([N+](=O)[O-])cc1`, 134% (inactive).
With `Cc1cc2ccccc2n1CCNC(=O)COc1ccc2ccccc2c1` the figure was 112% (inactive); with `CCCn1nc(C(=O)NNC(=O)CCOc2ccccc2OCC)c2ccccc2c1=O`, 217% (active); with `Cc1cc(Oc2ccc(Cl)cc2)nc(SCC(=O)c2ccccc2)n1`, 103% (inactive).
Regarding `CN(C)CCc1c[nH]c2ccc(Cn3cncn3)cc12`, the GFP response vs DMSO was 119% (inactive).
Turning to `Cc1cc(N)n2nc(-c3ccc(C(C)(C)C)cc3)cc2n1`, the GFP response vs DMSO was 77.9% (inactive).
For `COc1ccc(NC(=O)C2C3C=CC(C3)C2C(=O)NCc2ccccn2)c(OC)c1` (stereo not given), the GFP response vs DMSO is 92.5% (inactive).
In the case of `Clc1ccccc1CSc1nnc(-c2ccco2)c(-c2ccco2)n1` it was 186% (active); in that of `CC(=O)Nc1ccc(NC(=O)COC(=O)C2CCC(C(C)(C)C)CC2)cc1` (stereo not given), 107% (inactive); in that of `COc1ccc(C(=O)NC(=S)NNC(=O)c2c(-c3ccccc3)noc2C)cc1`, 102% (inactive).
In the case of `COC(=O)c1ccc(-c2noc(CN(Cc3ccccn3)CC3CCCO3)n2)cc1` (stereo not given) it was 98.4% (inactive).
In the case of `O=C(CCC(=O)OCc1cccc(C(=O)Oc2ccccc2)c1)Nc1cccc2ccccc12` it was 104% (inactive); in that of `COc1cccc(CCNC(=O)c2cccc(NC(=O)C3=C(C)OCCS3)c2)c1`, 93.6% (inactive).
For `CCC(C)Sc1nnc(-c2c[nH]c3ccccc23)n1CCOC` (stereo not given), the GFP response vs DMSO was 90.4% (inactive).
In the case of `COC(=O)c1cn(CC(=O)NCc2cccs2)c2ccccc12` it was 95% (inactive).
With `O=C(CCC1CCN(C(=O)c2cccc(Cl)c2F)CC1)Nc1ccccc1` the figure was 106% (inactive); with `O=C(Nc1nnc(-c2ccccc2)o1)c1cc(-c2cccs2)nc2ccccc12`, 112% (inactive); with `O=C(O)Cc1csc(-c2cccc(Oc3ccccc3)c2)n1`, 110% (inactive) and 152% (active).
With `O=Cc1c(NCCCN2CCCC2=O)c2ccccc2[nH]c1=O` the figure was 100% (inactive).
As to `COC(=O)Nc1ccc(S(=O)(=O)N2CCN(CCN3C(=O)C4C5C=CC(C5)C4C3=O)CC2)cc1` (stereo not given), the GFP response vs DMSO was 95.9% (inactive).
As for `Cc1ccc2nc(C)cc(N/N=C/c3ccc(F)cc3)c2c1`, the GFP response vs DMSO is 103% (inactive).
On to `Fc1ccc(/C=N/Nc2nc(-c3cccnc3)nc3ccccc23)cc1`, for which the GFP response vs DMSO was 165% (active).
With `Cc1cccc(C)c1N1CCN(S(=O)(=O)N2CCOCC2)CC1` the figure was 110% (inactive); with `O=C(CC1N=C2c3ccccc3N=C(SCc3ccccc3Cl)N2C1=O)NCc1ccco1` (stereo not given), 97.5% (inactive).
With `C/C(=N\NS(=O)(=O)c1ccc(Cl)cc1)c1ccc(NC(=O)c2ccco2)cc1` the figure was 94.4% (inactive); with `CC1(C)CC(=O)CC2(C1)NCC(c1ccccc1Cl)c1c2[nH]c2ccccc12` (stereo not given), 107% (inactive).
With `CCC(=C/c1sc2ccc3ccccc3c2[n+]1C)/C=C1\Sc2ccc3ccccc3c2N1C` the figure was 283% (active); with `O=C(CSc1ncnc2sccc12)N1CCN(C(=O)c2cccs2)CC1`, 107% (inactive).
For the molecule `O=C(Nc1ccccc1C(F)(F)F)c1cc(-c2ccc(O)cc2)on1`, the GFP response vs DMSO was 151% (active).
In the case of `CCCn1nc(C(=O)Nc2ccc3nc(C)sc3c2)c2ccccc2c1=O` it was 102% (inactive).
On to `O=C(NC1CCCC1)C(=O)c1c[nH]c2ccccc12`, for which the GFP response vs DMSO is 100% (inactive).
For `CCn1c(=O)c([N+](=O)[O-])c(NCc2ccc3c(c2)OCO3)c2ccccc21`, the GFP response vs DMSO is 101% (inactive).
For `C[C@H]1CC[C@]2(O[C@@H](CCO)C[C@@H](O)[C@@H]2O)O1`, the GFP response vs DMSO was 105% (inactive).
For `COc1ccc(/C=C(\C#N)c2c[nH]c3ccccc23)cc1`, the GFP response vs DMSO was 97.2% (inactive).
As to `N/C(=N\OC(=O)CCC1CCCCC1)c1ccccn1`, the GFP response vs DMSO was 92.5% (inactive).
On to `C=CCOc1ccc(Cl)cc1CNCCCN1CCOCC1`, for which the GFP response vs DMSO was 91.3% (inactive).
In the case of `CC(C)C(=O)Nc1c2c(nn1-c1ccccc1)CSC2` it was 104% (inactive); in that of `CCOc1ccc(C(c2c(C)[nH][nH]c2=O)c2c(C)[nH][nH]c2=O)cc1OCC`, 128% (inactive); in that of `CCc1ccc(C2C(C#N)=C(N)Oc3n[nH]c(CC(=O)OC)c32)cc1` (stereo not given), 99.1% (inactive).
With `O=C(Nc1nccs1)c1cc(S(=O)(=O)N2CCOCC2)c(Cl)cc1Cl`, the GFP response vs DMSO is 89.4% (inactive).
With `O=C(Nc1cccc2ccccc12)c1onc2c1CCCC2` the figure was 94% (inactive).
Consider `CC(C)CC(=O)N1CCN(Cc2cccc(Cl)c2)CC1`, for which the GFP response vs DMSO is 102% (inactive).
In the case of `COc1ccc(OCc2cc(C(=O)N3CCCC3)no2)c2ccccc12` it was 85.3% (inactive).
In the case of `CC12CN3CCN(CC(C3)/C1=N\NC(=O)c1ccccc1N)C2` it was 102% (inactive); in that of `Cc1cccc(Nc2nc3c(S(=O)(=O)c4ccccc4)nnn3c3ccccc23)c1C`, 783% [may fluoresce green] (active).
With `CCN(CC)c1ccc2cc(C(=O)O)c(=O)oc2c1`, the GFP response vs DMSO was 157% (active).
As for `Cc1ccc(S(=O)(=O)c2nnn3c2nc(N2CCN(c4ccccn4)CC2)c2ccccc23)cc1`, the GFP response vs DMSO was 104% (inactive).
In the case of `CCOC(=O)/C=c1\s/c(=C\c2ccc(C#N)cc2)c(=O)n1CC(=O)Nc1cccc(C)c1C` it was 96.9% (inactive).
With `CC(C)=CCC/C(C)=C/C(=O)O` the figure was 105% (inactive); with `Cc1ccc(S(=O)(=O)N2CCC(C)CC2)cc1C(=O)NCc1ccccn1`, 99.2% (inactive).
With `O=C(O)CCn1c(Cc2ccccc2)nc2ccccc21` the figure was 88.9% (inactive).
For the molecule `CNS(=O)(=O)c1cccc(C(=O)OCCCC(=O)c2ccccc2)c1`, the GFP response vs DMSO is 100% (inactive).
Turning to `Cc1ccc(SC(CC(=O)c2ccc(C(C)(C)C)cc2)C(=O)O)cc1` (stereo not given), the GFP response vs DMSO was 170% (active).
In the case of `COc1cc(OC)cc(C(=O)NCC(=O)OCc2csc(-c3ccccc3)n2)c1` it was 101% (inactive); in that of `S=C1SCN(CCN2CCOCC2)CN1Cc1ccccc1`, 111% (inactive).
In the case of `Cc1ccc(N=Cc2c(O)cc(C)oc2=O)c(C)c1` it was 100% (inactive); in that of `O=C1CCN(CCCc2ccccc2)CCN1CCO`, 109% (inactive); in that of `S=C(NCc1ccco1)NCc1ccccc1Cl`, 85.2% (inactive).
With `CN(CCO)Cc1csc2ccc(Br)cc12` the figure was 106% (inactive).
For `CCCc1ccc(OCC(=O)NNC(=S)NC(=O)c2ccco2)cc1`, the GFP response vs DMSO was 182% (active).
For the molecule `CC(C)Oc1ccc(CCC(=O)NNC(=S)NCc2ccccc2)cc1`, the GFP response vs DMSO is 103% (inactive).
In the case of `Cc1cc(C)nc(SCC(=O)c2ccc(Cl)cc2)n1` it was 91.3% (inactive).
With `O=c1[nH]c(CN2CCOCC2)nc2cc(Cl)ccc12` the figure was 92.7% (inactive); with `CCOc1ccc(/C=N/NC(N)=S)cc1`, 109% (inactive); with `Oc1c(CN2CCN(c3ccc(F)cc3)CC2)cc(Cl)c2cccnc12`, 203% (active).
`Cc1ccc(C(=O)NCC(=O)NC2CC2)cc1`: the GFP response vs DMSO was 97.3% (inactive).
With `CCCCCCSc1ccc(-c2nc3ccc(Cl)cn3c2NCc2ccccc2)cc1` the figure was 99.4% (inactive); with `O=c1[nH]c(SCc2cccc(F)c2)nc2ccccc12`, 108% (inactive).
With `NC(N)=N/N=C/c1ccc(OCc2ccc(Cl)cc2Cl)cc1` the figure was 160% (active).
Take `C[n+]1ccc(/C=C/c2c[nH]c3ccccc23)cc1`: the GFP response vs DMSO was 214% (active).
With `CCc1c(C)c2ccc(OC3CCCCC3=O)cc2oc1=O` (stereo not given) the figure was 99.3% (inactive); with `O=C(CSc1ncn[nH]1)Nc1ccc(Br)cc1Br`, 93.9% (inactive).
In the case of `CCOC(=O)N1CCN(C(=O)c2cn(C)c3ccc(S(=O)(=O)N(CC)CC)cc3c2=O)CC1` it was 102% (inactive); in that of `Cc1ccc(C(CNC(=O)Nc2ccccc2)N2CCN(C)CC2)cc1` (stereo not given), 102% (inactive); in that of `O=c1[nH]c(CCl)nc2cc(-c3ccc(Cl)cc3)sc12`, 163% (active).
With `CC(C)c1ccc(NC(=O)C2CCCN(S(=O)(=O)c3cccnc3)C2)cc1` (stereo not given) the figure was 94.4% (inactive); with `COC(=O)N/N=C/c1cn(CCCOc2ccc(C)cc2)c2ccccc12`, 89.7% (inactive).
`CC(C)c1ccc(NC2CCCN(C(=O)c3ccncc3)C2)cc1` (stereo not given): the GFP response vs DMSO is 93.3% (inactive).
In the case of `COc1ccccc1C(=O)Nc1ccc(OCc2nnc3c4ccccc4c(C)nn23)cc1` it was 102% (inactive); in that of `CCCc1ccc(OCCNC(=O)c2ccco2)cc1`, 83.5% (inactive); in that of `COc1ccc(O[C@H]2C=C[C@@H](c3ccccc3)O[C@@H]2CO/N=C/C[C@@H]2C=C[C@H](OC(C)=O)[C@@H](COC(C)=O)O2)cc1`, 111% (inactive).
Consider `O=C1C=CC(=O)N1c1ccc(N2CCCCC2)cc1`, for which the GFP response vs DMSO is 179% (active).
In the case of `COC(=O)c1cc(S(=O)(=O)NC2CCN(Cc3ccccc3)CC2)cn1C` it was 95.7% (inactive).
In the case of `Cc1ccnc(NC(=O)CCNS(=O)(=O)c2ccc(C)c(C)c2)c1` it was 81.8% (inactive); in that of `CCc1noc(C)c1C(=O)N1CCCSC1=Nc1ccccc1OC`, 101% (inactive).
`CC(NC(=O)C1CCCN(S(=O)(=O)c2ccc(-n3cnnn3)cc2)C1)c1ccc(F)cc1` (stereo not given): the GFP response vs DMSO is 83.4% (inactive).
For the molecule `COc1ccc(Nc2ccc([N+](=O)[O-])cn2)cn1`, the GFP response vs DMSO was 89.6% (inactive).
